{"source": "PubChem BioAssay (NCATS)", "note": "Records with an inconclusive call do not appear. The source made the active and inactive calls. Calls follow the shape of the dose curve; as a rule, active = well fitted cell-killing curve with a large enough effect; inconclusive = small, poorly fitted or top-dose-only effect; inactive = flat fitted curve, though single readings scatter."}
{"test": "NCATS anti-infectives library activity on HEK293 viability as a counter-qHTS vs the C. elegans viability qHTS (AID 1745854)", "conditions": "HEK293 viability counter-screen; series mostly up to 41.8 µM", "description": "Assay Development and Screening Technology Laboratory (ADST)\nNational Center for Advancing Translational Sciences (NCATS), Rockville, MD\nNational Institute of Health (NIH), Bethesda, Maryland\nCaenorhabditis elegans has helped elucidate the evolutionarily conserved genetics underlying pathways and cellular processes implicated in human disease and may be ideally positioned to reveal novel pharmacological properties of exiting drugs. The organism's short life cycle and microscopic size is applicable to the technical requirements of high-throughput screening. Here a quantitative high-throughput screening (qHTS)-based forward chemical biology platform has been developed using C. elegans. 384-well microtiter plate laser scanning cytometry was used in the rapid detection and quantification of the fluorescent protein-encoded phenotype to score worm viability. In a proof-of-concept study, the pharmacological qHTS profile obtained from a library of 643 anti-infective compounds.\n1. Inglese, J., Auld, D. S., Jadhav, A., Johnson, R. L., Simeonov, A., Yasgar, A., Zheng, W., and Austin, C. P. (2006) Quantitative high-throughput screening: A titration-based approach that efficiently identifies biological activities in large chemical libraries, P Natl Acad Sci USA 103, 11473-11478.\n2. Auld, D. S., Johnson, R. L., Zhang, Y. Q., Veith, H., Jadhav, A., Yasgar, A., Simeonov, A., Zheng, W., Martinez, E. D., Westwick, J. K., Austin, C. P., and Inglese, J. (2006) Fluorescent protein-based cellular assays analyzed by laser-scanning microplate cytometry in 1536-well plate format, Method Enzymol 414, 566-589.\n3. Zuck, P., Lao, Z., Skwish, S., Glickman, J. F., Yang, K., Burbaum, J., and Inglese, J. (1999) Ligand-receptor binding measured by laser-scanning imaging, Proc Natl Acad Sci U S A 96, 11122-11127.\nPROTOCOL TABLE (as described by Inglese J, Shamu CE and Guy RK. 2007)\nSEQUENCE No. (e.g., 1, 2, 3, etc.); […] (e.g., C. elegans, Compounds, Incubation, Read, etc.); VALUE and DESCRIPTION.\n1. Compounds. Library compounds and digitonin control added at 25 nL per well to 7 assay ready 1536-well Greiner white/solid bottom high base, TC plates and two DMSO control plates, transferred by Echo acoustic dispenser.\n2. Cells. Seed 1500 HEK293 per well in 6 uL into assay ready Greiner 1536-well plates.\n3. Incubation. Incubate plated cells with compounds at 37C in 5% CO2, 95% RH for 24 hr.\n4. Reagent. Add 4 uL of CellTiter-Glo reagent from Promega per well of Greiner 1536-well plates with BioRAPTR FRD.\n5. Incubation. Incubate treated cells at room temperature for 10 min., protect from light.\n6. Detector. CellTiter-Glo luminescence measured using CCD-based camera (Viewlux) with settings as follows: Exposure, 1 sec; Gain, High; Speed, Slow; Binning, 2X.\nNOTES (numbers refer to Sequence numbers above; values are from representative experiments)\n1. NIH Anti-Infectives library pre-dispensed into 7 assay ready 1536-well Greiner white/solid bottom high base, TC plates with Echo 555 acoustic dispenser. Most compounds dispensed at 10 mM high concentration and plated in 7-pt 1:5 inter-plate titration at 25 nl / well for a final assay concentration range of 41.7 uM - 2.7 nM. Two 1536-well Greiner assay plates of DMSO plated as screening controls to be read at the beginning and the end of the screen. Controls included DMSO vehicle control added at 25 nl/well to each well of column 1 and […] (83.3 uM final assay concentration), and Digitonin titrated 1:2 at 25 nl/ well to column 4 in duplicate for a final assay concentration range of 83.3 uM - 2.5 nM.\n2. HEK293 cells grown for 48 hr in one T175 culture flask in DMEM high glucose media supplemented with 10% FBS and 1% Pen/Strep antibiotic. Cells trypsinized and diluted in 10 ml supplemented media, strained through 40 µm cell strainer, and diluted to a total volume of 40 ml with supplemented media. […]"}
{"smiles": "CCC[C@@]1(CCc2ccccc2)CC(O)=C([C@H](CC)c2cccc(NS(=O)(=O)c3ccc(C(F)(F)F)cn3)c2)C(=O)O1", "outcome": "inactive"}
{"smiles": "CC(=O)C1=C(O)C=C2Oc3c(C(C)=O)c(O)c(C)c(O)c3[C@]2(C)C1=O", "outcome": "inactive"}
{"smiles": "CCCC(CCC)C(N)=O", "outcome": "inactive"}
{"smiles": "CN(C)C(=O)Nc1cccc(-c2ccc(N(C)C)cc2)c1", "outcome": "inactive"}
{"smiles": "Cc1onc(-c2ccccc2)c1C(=O)N1CCN(c2ccc([N+](=O)[O-])cc2Cl)CC1", "outcome": "inactive"}
{"smiles": "C[C@H]1CO[C@@H]2Cn3cc(C(=O)NCc4ccc(F)cc4F)c(=O)c(O)c3C(=O)N12", "outcome": "inactive"}
{"smiles": "O=c1[nH]c([C@@H]2CCCN2)nc2c1oc1ccc(Cl)cc12", "outcome": "inactive"}
{"smiles": "O=C(Nc1ncc([N+](=O)[O-])s1)c1ccccc1O", "outcome": "inactive"}
{"smiles": "O=C(NO)c1ccc(CC(=O)N(CCO)c2ccccc2)cc1", "outcome": "inactive"}
{"smiles": "CCC[C@H](N[C@H]1CCc2cc(F)cc(F)c2C1)C(=O)Nc1cn(C(C)(C)CNCC(C)(C)C)cn1", "outcome": "inactive"}
{"smiles": "COC1CCN(C(=O)c2cc(Cc3n[nH]c(=O)c4ccccc34)ccc2F)CC1", "outcome": "inactive"}
{"smiles": "Cn1nc(C(C)(C)C)cc1C(=O)N[C@@H](Cc1cccc(Cl)c1)C(=O)NCC#N", "outcome": "inactive"}
{"smiles": "CCCc1ccc(OCC(=O)N(Cc2nc(-c3cccnc3)no2)C(C)C)cc1", "outcome": "inactive"}
{"smiles": "Cc1cc2ncc(C(=O)NCC(C)(C)NCC(=O)N3CCC[C@H]3C#N)cn2n1", "outcome": "inactive"}
{"smiles": "COc1cc(C[C@H]2C(=O)OC[C@@H]2Cc2ccc(OC)c(OC)c2)ccc1O", "outcome": "inactive"}
{"smiles": "Cc1cnc(-c2ccccc2C(C)C)nc1NCc1ccc(-n2ccnn2)cc1", "outcome": "inactive"}
{"smiles": "CO[C@H]1C[C@@H]2CC[C@@H](C)[C@@](O)(O2)C(=O)C(=O)N2CCCC[C@H]2C(=O)O[C@H]([C@@H](C)C[C@@H]2CC[C@@H](O)[C@H](OC)C2)CC(=O)[C@H](C)/C=C(\\C)[C@@H](O)[C@@H](OC)C(=O)[C@H](C)C[C@H](C)/C=C/C=C/C=C/1C", "outcome": "inactive"}
{"smiles": "COc1ccc(NC(=O)c2ccc(C(=N)N(C)C)cc2)c(C(=O)Nc2ccc(Cl)cn2)c1", "outcome": "inactive"}
{"smiles": "O=C(NCC1(c2nc(-c3ccccc3)cs2)CCOCC1)c1cccc(-c2noc(C(F)(F)F)n2)c1", "outcome": "inactive"}
{"smiles": "O=C(Cc1cccc(OC(F)(F)F)c1)Nc1ccc(CCCCc2nnc(NC(=O)Cc3ccccn3)s2)nn1", "outcome": "inactive"}
{"smiles": "CC(C)(CNC(=O)c1cccc(-c2noc(C(F)(F)F)n2)c1)c1coc(-c2ccccc2)n1", "outcome": "inactive"}
{"smiles": "Cn1cc(-c2ccc(S(=O)(=O)n3ccc(/C=C/C(=O)Nc4ccccc4N)c3)cc2)cn1", "outcome": "inactive"}
{"smiles": "O=C(Nc1cc(C(F)(F)F)ccc1N1CCCCC1)c1ccncc1", "outcome": "inactive"}
{"smiles": "COc1cccc(N2CCN(C3=Nc4c(F)cccc4[C@H](CC(=O)O)N3c3cc(C(F)(F)F)ccc3OC)CC2)c1", "outcome": "inactive"}
{"smiles": "CCCN1CCC=C(c2cc(-c3ccc(C)cc3)no2)C1", "outcome": "inactive"}
{"smiles": "NS(=O)(=O)c1ccc(NC(=O)Nc2ccc(F)cc2)cc1", "outcome": "inactive"}
{"smiles": "CC(C)CCNC(=O)[C@H](CC(C)C)NC(=O)[C@H]1O[C@@H]1C(=O)O", "outcome": "inactive"}
{"smiles": "O=C(NC[C@H]1CN(c2ccc(N3CCOCC3=O)cc2)C(=O)O1)c1ccc(Cl)s1", "outcome": "inactive"}
